Our source for the potency estimated from few doses values is paper PMC11062922 (Nature Chemical Biology, 2023).

Read-outs that look alike come from different tables or passages of the source.

Common to all, as to design: species or system human, MV4-11 + K-562 + COLO205 + SK-N-BE2 + OVCAR-8
The subject of test [1] is NQO2. The settings on record: read-out: apparent Kd, compound concentrations: 100 nM and 1000 nM (sheet 'Samples'), n = 1.
Test [2] has as its system PDXK. The settings on record: read-out: apparent Kd, n = 1.
For test [3], the system named is MAP4K5. As to conditions: read-out: apparent Kd; compound concentrations:100 nM and 1000 nM (sheet 'Samples'); n = 1.
Test [4] relates to T1, DJA1.
T1 construct: gene DNAJA1
As to conditions: read-out: apparent Kd, n = 1.

The subject of test [5] is MAP2K1. The settings on record: read-out: apparent Kd, n = 1.
In test [6] the test system is MAPK9. The settings on record: read-out: apparent Kd, n = 1.
Test [7] relates to PIK3CD. As to conditions: read-out: apparent Kd, n = 1.
Test [8] relates to TGFBR2. The settings on record: read-out: apparent Kd; compound concentrations:100 nM and 1000 nM (sheet 'Samples'); n = 1.
For test [9], the system named is MAP2K2. The settings on record: read-out: apparent Kd, n = 1.
Test [10] deals with NQO1. The settings on record: read-out: apparent Kd, n = 1.
Test [11] relates to EPHB2. As to conditions: read-out: apparent Kd; compound concentrations: 100 nM and 1000 nM (sheet 'Samples'), CATDS: 3.4039918374270103E-2; n = 1.
Test [12] deals with CSNK1D. The settings on record: read-out: apparent Kd; compound concentrations:100 nM and 1000 nM (sheet 'Samples'); n = 1.
Test [13] concerns MAPKAPK2. The settings on record: read-out: apparent Kd; compound concentrations:100 nM and 1000 nM (sheet 'Samples'); n = 1.
For test [14], the system named is PDGFRB. The settings on record: read-out: apparent Kd, n = 1.
[15] abbreviates: compound concentrations:100 nM and 1000 nM (sheet 'Samples').

Consider `Cn1cc(C2=C(c3cccc([N+](=O)[O-])c3)C(=O)NC2=O)c2ccccc21` [RO0317474-000], for which the potency estimated from few doses in test [1] (CATDS: 0.12983117909003999) was 1960 nM; in [2] (compound concentrations: 100 nM and 1000 nM (sheet 'Samples'), CATDS: 0.221818886522231) it was 628 nM.

Turning to `COc1cc2ncn(-c3cc(O[C@H](C)c4ccccc4Cl)c(C(N)=O)s3)c2cc1OC` [GSK237701A], the potency estimated from few doses in [3] was 1160 nM.

Regarding `COc1cc(N2CCN(C(C)C)CC2)ccc1Nc1nc(Nc2cccc(F)c2C(=O)O)c2cc[nH]c2n1` [GSK1819799A], the potency estimated from few doses in test [4] (compound concentrations: 100 nM and 1000 nM (sheet 'Samples'), CATDS: 4.1353934999492699E-2) was 2220 nM; in [5] (compound concentrations: 100 nM and 1000 nM (sheet 'Samples'), CATDS: 4.3561445001152499E-2) it was 1870 nM; in test [6] (compound concentrations: 100 nM and 1000 nM (sheet 'Samples'), CATDS: 0.24378772023950801) it was 74.5 nM.

`NC(=O)c1cccnc1COc1cc(-c2ccc(N3CCOCC3)nc2)cc2ncccc12` [BI01125081]: the potency estimated from few doses in [4] (setting [15]) is 1430 nM; in test [2] (setting [15]) it was 1680 nM; in test [7] (setting [15]) it was 126 nM; in test [8], 1310 nM.

For `COc1ccc(Nc2nccc(N3CCC(NC(=O)Nc4cccc(OC)c4)C3)n2)cc1` (centres unmarked) [GSK1379742A], the potency estimated from few doses in test [5] (compound concentrations: 100 nM and 1000 nM (sheet 'Samples'), CATDS: 0.105548477944527) is 2400 nM; in [9] (compound concentrations: 100 nM and 1000 nM (sheet 'Samples'), CATDS: 0.114470387989454), 1980 nM; in test [10] (compound concentrations: 100 nM and 1000 nM (sheet 'Samples'), CATDS: 0.15295412535869199) it was 1120 nM.

Turning to `Cc1ccc(CC(=O)N2CCc3cc(-c4cn(C)c5ncnc(N)c45)ccc32)cc1` [GSK2634758A], the potency estimated from few doses in [4] (compound concentrations: 100 nM and 1000 nM (sheet 'Samples'), CATDS: 0.16738098836047199) is 1400 nM; in test [1] (CATDS: 0.188092935593722), 1120 nM; in test [2] (compound concentrations: 100 nM and 1000 nM (sheet 'Samples'), CATDS: 0.16794834883854801), 1390 nM.

Turning to `COc1ccc(C2=C(c3cn(C)c4ccccc34)C(=O)NC2=O)cc1OC` [RO3206363-000], the potency estimated from few doses in test [4] (compound concentrations: 100 nM and 1000 nM (sheet 'Samples'), CATDS: 3.2513241063347201E-2) is 1710 nM; in test [11], 1430 nM; in test [6] (compound concentrations: 100 nM and 1000 nM (sheet 'Samples'), CATDS: 8.8329407260920895E-2), 133 nM; in test [1] (CATDS: 4.2100406306544602E-2), 722 nM; in [7] (compound concentrations: 100 nM and 1000 nM (sheet 'Samples'), CATDS: 0.47573299908292999), 9.3 nM.

Regarding `Fc1ccc(-c2ncn(C3CCNCC3)c2-c2ccnc(Oc3ccc4c(c3)OCO4)n2)cc1` [SB-250715], the potency estimated from few doses is 271 nM in test [12]; 1050 nM in test [5] (setting [15]); 1560 nM in test [9] (setting [15]); 1260 nM in test [6] (setting [15]); 4.25 nM in test [13]; 1700 nM in test [10] (setting [15]).

Consider `Cl.Oc1ccc2ncnc(Nc3ccc(OCc4ccccc4)cc3)c2c1` [GI262866A], for which the potency estimated from few doses in test [2] (setting [15]) is 506 nM.

In the case of `COc1cccc(C2=C(c3cn(C)c4c(C)cccc34)C(=O)NC2=O)c1` [RO3301012-000], the potency estimated from few doses is 1550 nM in test [10] (compound concentrations: 100 nM and 1000 nM (sheet 'Samples'), CATDS: 0.106114123885474); 2000 nM in test [2] (compound concentrations: 100 nM and 1000 nM (sheet 'Samples'), CATDS: 9.7216683357623401E-2).

Consider `Fc1cccc(COc2ccc(Nc3ncncc3C#Cc3ccccc3)cc2Cl)c1` [GW651576X], for which the potency estimated from few doses is 1040 nM in test [4] (compound concentrations: 100 nM and 1000 nM (sheet 'Samples'), CATDS: 6.6379654075199995E-2); 2200 nM in [5] (compound concentrations: 100 nM and 1000 nM (sheet 'Samples'), CATDS: 4.57330679966748E-2); 1350 nM in test [9] (compound concentrations: 100 nM and 1000 nM (sheet 'Samples'), CATDS: 5.7439305981691703E-2); 2090 nM in test [10] (compound concentrations: 100 nM and 1000 nM (sheet 'Samples'), CATDS: 4.6647451225595299E-2).

Turning to `CS(=O)(=O)c1ccc(-c2nc3n(c2-c2ccncc2)CCC3)cc1` [SKF-105942], the potency estimated from few doses is 1700 nM in [4] (compound concentrations: 100 nM and 1000 nM (sheet 'Samples'), CATDS: 0.12627731400414099); 1480 nM in test [10] (compound concentrations: 100 nM and 1000 nM (sheet 'Samples'), CATDS: 0.13363559113377599); 1270 nM in test [1] (CATDS: 0.142598499620046); 141 nM in test [7] (compound concentrations: 100 nM and 1000 nM (sheet 'Samples'), CATDS: 0.51073942178012399).

As for `Nc1c(C(=O)c2ccccc2)cnn1-c1ccc(F)cc1` [RO1151246-000], the potency estimated from few doses in [5] (setting [15]) was 1470 nM; in test [9] (setting [15]), 1540 nM; in test [13], 665 nM.

On to `Cc1ccc(NC(=O)Nc2ccccc2)cc1-c1ccc(C(=O)Nc2ccncc2)cc1` [GSK1398471A], for which, in test [14] (compound concentrations: 100 nM and 1000 nM (sheet 'Samples'), CATDS: 0.100538994858546), the potency estimated from few doses is 1940 nM.

In the case of `Cl.Fc1cccc(COc2ccc(Nc3ncnc4cc(-c5ccc[nH]5)sc34)cc2Cl)c1` [GW693881A], in test [1] (CATDS: 0.24245202120631801), the potency estimated from few doses is 560 nM.

`Cn1cc(C2=C(c3cn(CCCN/C(N)=N/[N+](=O)[O-])c4ccccc34)C(=O)NC2=O)c2ccccc21` [RO0318161-000]: the potency estimated from few doses in test [2] (compound concentrations: 100 nM and 1000 nM (sheet 'Samples'), CATDS: 0.37249947882966999) is 866 nM.

In the case of `CCS(=O)(=O)c1ccc(OC)c(Nc2ncc(-c3cccc(F)c3)o2)c1` [GW621970X_KCGS], the potency estimated from few doses in test [14] (setting [15]) was 1960 nM.

Take `Cn1cc(C2=C(c3ccccc3[N+](=O)[O-])C(=O)NC2=O)c2ccccc21` [RO0317753-000]: the potency estimated from few doses in test [1] (CATDS: 7.9210826703434503E-2) is 1280 nM; in test [2] (compound concentrations: 100 nM and 1000 nM (sheet 'Samples'), CATDS: 8.6520417055061499E-2), 907 nM.

For the compound `Cc1ccc(-n2nc(C(C)(C)C)cc2NC(=O)Nc2ccc(OCCN3CCOCC3)cc2)cc1` [BIRB0876BS], the potency estimated from few doses in test [7] (setting [15]) is 9.61 nM.

Take `Cc1[nH]nc2c1N=C(c1ccccc1Cl)c1cc([N+](=O)[O-])ccc1N2` [RO0274406-000]: the potency estimated from few doses in [2] (compound concentrations: 100 nM and 1000 nM (sheet 'Samples'), CATDS: 8.1891234484878103E-2) was 832 nM.

Regarding `O=C1NC(=O)C(c2cccc(Cl)c2)=C1Nc1ccc(O)c(Cl)c1` [SB-409514], in test [14] (compound concentrations: 100 nM and 1000 nM (sheet 'Samples'), CATDS: 0.33776588797305401), the potency estimated from few doses is 1280 nM.
